25 molecules from PubChem BioAssay AID504734 (The Scripps Research Institute Molecular Screening Center, 2011) can be followed below.

Among all 340,000 compounds or so, about 730 (0.21%) were called active. The entries come from a sample that favours actives as a whole. Values without a mark were called inactive.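 Rule for the calls: active = inhibition above the mean over all tested compounds plus 3 SD (cut at about 21% in these data); inactive = the rest.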

Chain of Toll-like receptor 9 (Homo sapiens) + Myeloid differentiation primary response protein MyD88 (Homo sapiens) (Q99836 whole entry, looked up): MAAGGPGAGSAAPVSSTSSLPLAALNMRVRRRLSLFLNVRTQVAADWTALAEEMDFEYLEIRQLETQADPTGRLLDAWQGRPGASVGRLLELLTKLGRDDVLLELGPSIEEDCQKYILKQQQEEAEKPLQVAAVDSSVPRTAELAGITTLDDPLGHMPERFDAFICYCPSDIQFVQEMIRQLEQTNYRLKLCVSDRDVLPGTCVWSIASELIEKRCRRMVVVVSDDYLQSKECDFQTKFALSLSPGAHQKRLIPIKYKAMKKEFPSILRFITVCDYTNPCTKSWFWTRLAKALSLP
Chain of Toll-like receptor 9 (Homo sapiens) + Myeloid differentiation primary response protein MyD88 (Homo sapiens) (Q9NR96 whole entry, looked up): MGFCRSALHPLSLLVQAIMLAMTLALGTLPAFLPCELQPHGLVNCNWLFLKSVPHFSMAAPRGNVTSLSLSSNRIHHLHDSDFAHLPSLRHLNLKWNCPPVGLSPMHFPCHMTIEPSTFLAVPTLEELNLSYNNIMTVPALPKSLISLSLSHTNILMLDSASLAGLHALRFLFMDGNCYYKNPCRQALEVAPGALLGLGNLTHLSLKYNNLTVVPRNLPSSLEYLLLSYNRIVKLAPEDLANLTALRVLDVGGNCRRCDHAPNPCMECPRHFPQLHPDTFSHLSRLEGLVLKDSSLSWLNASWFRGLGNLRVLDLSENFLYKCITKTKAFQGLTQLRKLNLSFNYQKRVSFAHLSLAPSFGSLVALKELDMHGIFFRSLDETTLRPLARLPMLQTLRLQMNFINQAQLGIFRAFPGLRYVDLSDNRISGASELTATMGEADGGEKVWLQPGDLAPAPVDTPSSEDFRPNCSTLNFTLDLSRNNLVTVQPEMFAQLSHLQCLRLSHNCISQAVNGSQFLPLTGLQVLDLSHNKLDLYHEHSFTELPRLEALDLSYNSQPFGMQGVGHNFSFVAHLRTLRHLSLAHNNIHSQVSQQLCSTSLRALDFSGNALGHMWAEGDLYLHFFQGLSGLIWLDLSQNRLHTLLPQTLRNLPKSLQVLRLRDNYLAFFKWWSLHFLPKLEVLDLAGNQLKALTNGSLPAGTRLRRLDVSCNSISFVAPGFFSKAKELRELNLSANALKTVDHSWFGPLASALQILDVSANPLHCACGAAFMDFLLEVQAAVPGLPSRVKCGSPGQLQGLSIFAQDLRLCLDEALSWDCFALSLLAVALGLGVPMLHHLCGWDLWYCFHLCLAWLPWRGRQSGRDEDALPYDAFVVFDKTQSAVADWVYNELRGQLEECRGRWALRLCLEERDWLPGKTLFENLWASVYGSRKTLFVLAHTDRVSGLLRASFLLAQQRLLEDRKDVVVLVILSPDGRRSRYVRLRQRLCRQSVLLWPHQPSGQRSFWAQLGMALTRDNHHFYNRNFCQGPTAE

The assay has as its target Toll-like receptor 9 (Homo sapiens) + Myeloid differentiation primary response protein MyD88 (Homo sapiens) (UniProt Q9NR96+Q99836). As to the kind of experiment: inhibitors of TLR9-MyD88 association in cells, primary screen, cell-based, CHO, BLA complementation, fluorescence (AID 504734).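 Note: 0% = DMSO only wells and 100% = clavulanate BLA inhibitor control wells.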 Particulars: CHO BLA complementation TLR9-MyD88, CCF4 FRET ratio; at 4.98 µM; hits give high values.
`COc1ccc(-c2nc3cnccn3c2NC2CCCCC2)cc1-c1cccc(Cl)c1`: the inhibition was 40.9% (active). As for `COc1ccc([C@H]2N[C@]3(CCCN(Cc4ccco4)C3=O)[C@H]3C(=O)N(C)C(=O)[C@@H]23)cc1`, the inhibition was -4.25%. With `Cc1ccc(C(=O)NC(C)C(c2cccs2)N2CCOCC2)cc1C` (stereo not given), the inhibition is -1.7%. For `COc1ccc(S(=O)(=O)N2CCCCC2)cc1C(=O)NC1CCS(=O)(=O)C1` (stereo not given), the inhibition was -5.76%. For `O=C(CSc1ncn[nH]1)Nc1nc2c(F)c(F)c(F)cc2s1`, the inhibition is -0.11%. To `COCCCn1c(C(=O)NC2CCCCC2)cc2c(=O)n3cccc(C)c3nc21` belongs -12.6%; to `CC(=O)COc1ccc2c(-c3ccccc3)cc(=O)oc2c1`, 3.27%; to `Cc1cccc(COc2ccccc2/C=N/Nc2ccc([N+](=O)[O-])cc2)c1`, 21.7% (active). Take `CN1OC[C@@H]2CN(S(=O)(=O)c3cccc(C(F)(F)F)c3)[C@H](c3ccc(-c4cc5ccccc5o4)cc3)C[C@@H]21`: the inhibition was -0.31%.

Regarding `O=C(COC(=O)/C=C/c1cccs1)NC1CCCCC1`, the inhibition was 2.5%. As for `CC1(C)CC(=O)C(CC(=O)N2CCC(Cc3ccccc3)CC2)C(=O)C1`, the figure is -5.62%; as for `CCN(CC)C(=O)C(C)N1c2cccc3cccc(c23)S1(=O)=O` (stereo not given), 4.23%; as for `COc1ccccc1N1N=C(c2cccs2)CC1c1ccccc1` (stereo not given), 38.6% (active). For the molecule `COc1ccc(S(=O)(=O)N2CCN(CC(=O)N3CCNC3=O)CC2)cc1OC`, the inhibition is 7.47%. With `COc1ccc(CN2C[C@H]3CON(C)[C@H]3C[C@H]2c2ccc(-c3cccc(F)c3)cc2)cc1`, the inhibition was 4.13%. On to `Cc1cc(Nc2ccc(C)c(C)c2)n2ncnc2n1`, for which the inhibition is -6.42%.

Take `COC(=O)Cc1cc(=O)oc2c(C)c(O)ccc12`: the inhibition is 21.6% (active). For the molecule `COc1cccc2sc3cc(NCC[C@@H]4CCCN4C)ccc3c(=O)c12`, the inhibition was 0.85%.

As for `C[C@H]1CN([C@@H](C)CO)C(=O)CCCn2cc(nn2)CO[C@@H]1CN(C)S(=O)(=O)c1cccc(C#N)c1`, the inhibition was -7.52%. Consider `CCN(C(=O)Nc1cccc2ccccc12)c1ccccc1`, for which the inhibition is -15.1%. Regarding `N#CCCN(C(=S)Nc1ccc(Cl)c(Cl)c1)C1CCCCC1`, the inhibition is 11.8%.

As for `Cc1cc2cc3n(c2nn1)N=C(Cl)CC3`, the inhibition was -2.59%.

Turning to `O=Cc1cn(-c2ccccc2)nc1-c1ccccn1`, the inhibition was -5.05%. As for `Cc1ccn(CC(=O)NC2CCCN(Cc3ccccc3F)C2)n1` (stereo not given), the figure is 9%; as for `Cc1nc2ccccn2c(=O)c1NC(=O)c1ccc(Br)o1`, -8.57%.

What is called inhibition is the relative decrease from the control value, in per cent.
